PubChem BioAssay (NCI)
The panel holds about 83,000 compounds, 20% with a hit somewhere; the sample as a whole holds those more often.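 Cell lines were cultured in 96-well plates, exposed to a single compound concentration, and assessed for percent growth 48 hours later.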 Values without a mark were called inactive. The source made the active and inactive calls. How the source made its calls: active means growth percent below 10; inactive means the rest.

What was measured:
Assay in all cases: NCI-60 one-dose screen, 48 h (100 = growth as untreated, 0 = no growth, -100 = all killed)
Conditions in all cases: 10 µM unless noted
NCI-H23 lung = test system: NCI-H23 lung
NCI-H226 lung = test system: NCI-H226 lung
NCI-H322M lung = test system: NCI-H322M lung
HOP-62 NSCLC = test system: HOP-62 NSCLC
NCI-H460 lung = test system: NCI-H460 lung
HOP-92 NSCLC = test system: HOP-92 NSCLC
NCI-H522 lung = test system: NCI-H522 lung
A549/ATCC NSCLC = test system: A549/ATCC NSCLC
786-0 renal = test system: 786-0 renal
COLO 205 colon = test system: COLO 205 colon
DU-145 prostate = test system: DU-145 prostate
K-562 leukemia = test system: K-562 leukemia
MALME-3M melanoma = test system: MALME-3M melanoma
MDA-MB-231 breast = test system: MDA-MB-231 breast
RXF 393 renal = test system: RXF 393 renal
SF-268 CNS = test system: SF-268 CNS
SF-295 CNS = test system: SF-295 CNS
SF-539 CNS = test system: SF-539 CNS
UACC-257 melanoma = test system: UACC-257 melanoma
M14 melanoma = test system: M14 melanoma

| SMILES | growth (NCI-H23 lung) | growth (NCI-H226 lung) | growth (NCI-H322M lung) | growth (HOP-62 NSCLC) | growth (NCI-H460 lung) | growth (HOP-92 NSCLC) | growth (NCI-H522 lung) | growth (A549/ATCC NSCLC) | growth (786-0 renal) | growth (COLO 205 colon) | growth (DU-145 prostate) | growth (K-562 leukemia) | growth (MALME-3M melanoma) | growth (MDA-MB-231 breast) | growth (RXF 393 renal) | growth (SF-268 CNS) | growth (SF-295 CNS) | growth (SF-539 CNS) | growth (UACC-257 melanoma) | growth (M14 melanoma) |
| --- | --- | --- | --- | --- | --- | --- | --- | --- | --- | --- | --- | --- | --- | --- | --- | --- | --- | --- | --- | --- |
| NCCNc1nc(-c2ccccc2)nc2nc(-c3ccccc3)oc12 | 90.6% | 86.1% | 104% | 85.6% | 98.4% | 55.1% | 105% | 93.6% | 81% | 87.4% | 98.2% | 24.2% | 102% | 92.8% | 85.9% | 73.3% | 101% | 90.4% | 111% | 97.8% |
| COc1cc(-c2c(C#N)c(-c3cccs3)nc3c2c(-c2ccccc2)nn3-c2ccccc2)ccc1O | 98.4% | 91.2% | 96.6% | 74.5% | 77.5% | 93.5% | 69.8% | 58.3% | 85.4% | 89.7% | 85.6% | 66.2% | 87.2% | 87.8% | 94.4% | 80.4% | 98.2% | 93.5% | 81.3% | 89.3% |
| COc1cc2nc(Cl)nc(Nc3cccc(C(=O)/C=C/c4ccc(Cl)cc4)c3)c2cc1OC | 80.9% | 88.1% | 83.1% | 86.8% | 91.3% | 78.3% | 77.6% | 78.2% | 64.8% | 86.9% | 88.2% | 11.3% | 88.2% | 73.7% | 62.7% | 85.7% | 80.6% | 50% | 94% | 70.2% |
| Cn1cc(-c2csc(-c3cn(CCN)c4ccc(F)cc34)n2)c2cccnc21 | 72.4% | 80.2% | 73% | 64.7% | 23.4% | 48.5% | 81.2% | 42% | 79.4% | 67.1% | 68.5% | 11.4% | 87.4% | 59.9% | 82.6% | 85.9% | 92.4% | 80.1% | 100% | 81.4% |
| O=C(/C=C/c1cccc2ccccc12)Nc1ncc(Cc2ccccc2)s1 | 22.1% | 28.4% | 12.5% | 28.7% | 2.17% (active) | 70.3% | 34.5% | 19.5% | 34.3% | 12.1% | 21.2% | 8.6% (active) | 21.7% | 25% | -10% (active) | 50.8% | -40.1% (active) | -24.4% (active) | 60.8% | -21.3% (active) |
| CC(C)(C)c1cc(-n2c(-c3ccc(Cl)cc3)nc3cc(C(=O)Nc4ccc(Cl)cc4)ccc32)n[nH]1 | 32.8% | 73.9% | 82% | 83.6% | 39.6% | 38.1% | 56.9% | 51.1% | 67.4% | 51.8% | 79.8% | 41.2% | 75.4% | 79.8% | 65.7% | 69.7% | -2.36% (active) | 82.9% | 81.1% | 62.7% |
| CCC(=O)c1c(C)[nH]c(C)c1C | 94% | 101% | 94.6% | 77.8% | 55.5% | 107% | 56.2% | 86.2% | 99.2% | 89.4% | 0.904% (active) | 110% | 116% | 95.8% | 80.4% | 90.7% | 68.3% | 105% | 99% | 90.4% |
| CC1(C)C(=O)/C(=C\c2ccco2)C[C@]2(C)[C@H]3CC[C@@H]4[C@@H](C(=O)/C=C/c5ccco5)CC[C@@]4(C)[C@]3(C)CC[C@@H]12 | 92.8% | 103% | 105% | 83.2% | 98.7% | 17.6% | 92.4% | 96.9% | 119% | -80.2% (active) | 75.2% | 85.6% | 1.28% (active) | 56% | 101% | 78.7% | 100% | 97.5% | 16.8% | 23.9% |
